Test results from PubChem BioAssay (NCI).
About 83,000 compounds went through this panel and 20% of them were active in at least one assay; those are over-represented in the sample as a whole.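 Activity criterion: percent growth below 10, measured after cells in 96-well plates were exposed to a single compound concentration for 48 hours.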 Unmarked numbers belong to inactive results. The source made the active and inactive calls.

Tests used:
Experiment in all cases: NCI-60 one-dose screen, 48 h (100 = growth as untreated, 0 = no growth, -100 = all killed)
SK-MEL-2 melanoma = settings: 10 µM unless noted
EKVX NSCLC = settings: 10 µM
SN12C renal = settings: 10 µM unless noted
UO-31 renal = settings: 10 µM unless noted
TK-10 renal = settings: 10 µM unless noted
ACHN renal = settings: 10 µM unless noted
CAKI-1 renal = settings: 10 µM unless noted
A498 renal = settings: 10 µM unless noted
CCRF-CEM leukemia = settings: 10 µM
MOLT-4 leukemia = settings: 10 µM unless noted
SR leukemia = settings: 10 µM unless noted
RPMI-8226 leukemia = settings: 10 µM unless noted
OVCAR-8 ovarian = settings: 10 µM unless noted
OVCAR-5 ovarian = settings: 10 µM unless noted
OVCAR-4 ovarian = settings: 10 µM unless noted
SK-OV-3 ovarian = settings: 10 µM unless noted
IGROV1 ovarian = settings: 10 µM unless noted
OVCAR-3 ovarian = settings: 10 µM unless noted
HS 578T breast = settings: 10 µM unless noted
NCI/ADR-RES ovarian = settings: 10 µM unless noted

| Compound | growth (SK-MEL-2 melanoma) | growth (EKVX NSCLC) | growth (SN12C renal) [%] | growth (UO-31 renal) | growth (TK-10 renal) [%] | growth (ACHN renal) | growth (CAKI-1 renal) | growth (A498 renal) | growth (CCRF-CEM leukemia) | growth (MOLT-4 leukemia) | growth (SR leukemia) | growth (RPMI-8226 leukemia) | growth (OVCAR-8 ovarian) [%] | growth (OVCAR-5 ovarian) [%] | growth (OVCAR-4 ovarian) | growth (SK-OV-3 ovarian) | growth (IGROV1 ovarian) | growth (OVCAR-3 ovarian) | growth (HS 578T breast) | growth (NCI/ADR-RES ovarian) |
| --- | --- | --- | --- | --- | --- | --- | --- | --- | --- | --- | --- | --- | --- | --- | --- | --- | --- | --- | --- | --- |
| COc1cc2c(/C=C3\C(=O)Nc4ccc(Br)cc43)c(Cl)n(C)c2cc1C | 29.7% | 42.1% | 35.5 | 31.6% | 31.2 | 29.5% | 69.7% | 3.37% (active) | -11.7% (active) | 4.36% (active) | 0.77% (active) | 0.149% (active) | 17.8 | 13.4 | 45.6% | 24.7% | -10.2% (active) | -23.5% (active) | 40.2% | -17.7% (active) |
| CCOC(=O)c1c(C)oc2ncnc(Nc3ccc(NC(=O)Nc4cccc(Cl)c4)cc3)c12 | 72.7% | 72.3% | 74 | 50.4% | 79.2 | 57.5% | 90.8% | 63% | 31.5% | 49.3% | 53.6% | 46.1% | 50.2 | 122 | 73.7% | 93.3% | 78.4% | 80.9% | 80.6% | 43.8% |
| COc1ccc(Cn2cc3c(c2-c2ccc(OC)cc2)CCc2cnoc2-3)cc1 | 31% | 49.4% | 26.5 | 25.7% | 69.1 | 30.7% | 14.8% | 3.78% (active) | 9.28% (active) | 23.7% | 1.81% (active) | 16.7% | 23.8 | 52.2 | 35.9% | 3.54% (active) | -2.82% (active) | -18.2% (active) | -2.76% (active) | -3.57% (active) |
| COc1cc(NC(C)CCCN)c2nc(C)ccc2c1OC (configuration not stated) | 99.6% | 97.1% | 99 | 95.7% | 110 | 105% | 106% | 92.7% | 24.8% | 6.98% (active) | 17.7% | 69.1% | 119 | 95.6 | 94.6% | 107% | 103% | 64.1% | 105% | 101% |
| c1ccc(Nc2ncc3c(n2)-c2cccn2CC3)cc1 | 101% | 66.2% | 85.7 | 49.1% | 90.8 | 74.4% | 72.4% | 75.5% | 102% | 99.4% | 101% | 97% | 104 | 77.9 | 40.3% | 88.9% | – | 82.7% | 91.6% | 98.7% |
| C[C@H]1C[C@@H](n2cnc3c(N)nccc32)[C@H](O)[C@@H]1O | 106% | 96.3% | 92.3 | 167% | 119 | 101% | 116% | 120% | 23.6% | 65% | -54.1% (active) | 117% | 99 | 103 | 110% | 117% | 560% | 120% | 109% | 128% |
| COc1cc(NC(C)CCCN)c2nccc(C)c2c1OC (configuration not stated) | 95.2% | 99.4% | 82 | 89.5% | 114 | 100% | 99.9% | 83.7% | 64.8% | 73.1% | 69.4% | 65.7% | 98.2 | 91.8 | 29% | 96.1% | 92.8% | 44.4% | 87.3% | 98.2% |
| C/C(=N\Nc1cccc(Cl)n1)c1ccccn1 | 21% | 5.56% (active) | 13.6 | -1.99% (active) | 22.7 | 6.24% (active) | 12.7% | -1.3% (active) | 6.2% (active) | 4.01% (active) | 6.31% (active) | 20.8% | 20.2 | 23.5 | 10.5% | 22.5% | 17% | 26.7% | 58.9% | 0.96% (active) |
| COc1ccc(OC)c(Cn2cc3c(c2)-c2oncc2CC3)c1 | 45% | 42% | 45.9 | 41.9% | 68.9 | 55.8% | 12.5% | 24.2% | 16% | 28.7% | 22.7% | 42.5% | 55.5 | 58.1 | 69.1% | 11.6% | 31.2% | -4.75% (active) | 19.2% | 1.37% (active) |
| NNC(=O)CNc1ccc2ccccc2c1 | 98.7% | 105% | 104 | 70.9% | 119 | 101% | 106% | 107% | 101% | 83.6% | 55% | 113% | 108 | 195 | 108% | 106% | -27.9% (active) | 114% | 93.3% | 113% |
| COCn1c(C(=O)OC)cc2oc(/C=C3/SC(=S)N(N)C3=O)cc21 | 96.9% | 91.8% | 121 | 95.7% | 101 | 110% | 87.3% | 54% | 98.1% | 68.6% | 45.7% | 79.2% | 98 | 108 | 97.2% | 89.6% | – | 81.1% | 55.8% | 112% |
| COC(=O)[C@@H]1[C@H](O)[C@H](C)[C@H](O)[C@H](C)/C=C\C=C(C)C(=O)Nc2c(C)c(OC(C)=O)c3c(c2O)C(=O)C(C)=C2OCOC(=C23)C(C)=C[C@@](C)(O)[C@H](O)[C@@H](C)[C@H]1OC(C)=O | 8.13% (active) | 112% | 112 | 101% | 73.5 | 122% | 116% | 141% | 99.3% | 87.6% | 121% | 97.8% | 104 | 108 | 96.4% | 109% | – | 137% | 127% | 114% |
| CSC1=Nc2c(c(C)c(-c3ccccc3)n2CCCCl)C2=NC(=O)CN12 | 75.4% | 54.2% | 86.3 | 57.2% | 105 | 88.3% | 57.7% | 46.9% | 51.9% | 50.6% | 12.8% | 50.5% | 88.4 | 86.2 | 75.5% | 87.5% | 47.9% | 85.2% | 84.6% | 58% |
| N=c1c2c(=O)n3c(nc2nc2sc4ccc(Cl)cc4n12)-c1ccccc1Sc1ccccc1-3 | 7.77% (active) | 9.46% (active) | 21.4 | -5.37% (active) | 47 | 14.7% | 6.62% (active) | 47.1% | 12.5% | 8.17% (active) | 5.86% (active) | 7.72% (active) | 19.8 | 48.2 | 0.243% (active) | 19.5% | 2.34% (active) | 20.9% | 35.1% | 12.3% |
| O=C(O)c1occ(Cl)c1Cl | 120% | 100% | 109 | 97% | 111 | 109% | 104% | 90.4% | 105% | 111% | 92.7% | 100% | 107 | 96.5 | 115% | 109% | 120% | 118% | 115% | 111% |
| Cc1nn(-c2ccccc2)c(N)c1N=C1NC(=O)/C(=C/c2ccc(Cl)cc2)S1 | 100% | 90.8% | 85.8 | 73% | 104 | 87.3% | 66.8% | 68.6% | 68.2% | 87.9% | 34.1% | 49.5% | 91.6 | 86.6 | 75.2% | 88% | 104% | 68.8% | 93.1% | 92.2% |
